Measurements taken from PubChem BioAssay.
Unmarked numbers belong to inactive results. Calls of active or inactive are those of the source. Unless noted, no stated cut-off is given here; in the data, active means inhibition above about 30%; inactive means the rest.

Columns and labels:
[1] = target: Nuclear receptor coactivator 3 (Homo sapiens) (UniProt Q9Y6Q9); test: SRC3 coactivator transcriptional activity inhibitors, confirmation, cell-based, luminescence, quadruplicate (AID 588792;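 active means mean inhibition over 43.08%, the solvent-only control mean plus 3 SD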;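 further: 0% = DMSO treated cells and 100% = gossypol at 36 µM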); details: HEK293 GAL4-SRC3 luciferase reporter, at 3.6 µM, active compounds read high
[2] = system: transactivating tegument protein VP16 (Human herpesvirus 1), Gal4-VP16 luciferase reporter; test: VP16 transactivation inhibitors, counter-screen for SRC3 inhibitor project, cell-based, luminescence, high throughput (AID 588794); details: mammalian cells, VP16-driven luciferase reporter luminescence; at 3.6 µM; active compounds read high

Nuclear receptor coactivator 3 (Homo sapiens), sequence (Q9Y6Q9 whole entry, looked up, the tested form may be a part): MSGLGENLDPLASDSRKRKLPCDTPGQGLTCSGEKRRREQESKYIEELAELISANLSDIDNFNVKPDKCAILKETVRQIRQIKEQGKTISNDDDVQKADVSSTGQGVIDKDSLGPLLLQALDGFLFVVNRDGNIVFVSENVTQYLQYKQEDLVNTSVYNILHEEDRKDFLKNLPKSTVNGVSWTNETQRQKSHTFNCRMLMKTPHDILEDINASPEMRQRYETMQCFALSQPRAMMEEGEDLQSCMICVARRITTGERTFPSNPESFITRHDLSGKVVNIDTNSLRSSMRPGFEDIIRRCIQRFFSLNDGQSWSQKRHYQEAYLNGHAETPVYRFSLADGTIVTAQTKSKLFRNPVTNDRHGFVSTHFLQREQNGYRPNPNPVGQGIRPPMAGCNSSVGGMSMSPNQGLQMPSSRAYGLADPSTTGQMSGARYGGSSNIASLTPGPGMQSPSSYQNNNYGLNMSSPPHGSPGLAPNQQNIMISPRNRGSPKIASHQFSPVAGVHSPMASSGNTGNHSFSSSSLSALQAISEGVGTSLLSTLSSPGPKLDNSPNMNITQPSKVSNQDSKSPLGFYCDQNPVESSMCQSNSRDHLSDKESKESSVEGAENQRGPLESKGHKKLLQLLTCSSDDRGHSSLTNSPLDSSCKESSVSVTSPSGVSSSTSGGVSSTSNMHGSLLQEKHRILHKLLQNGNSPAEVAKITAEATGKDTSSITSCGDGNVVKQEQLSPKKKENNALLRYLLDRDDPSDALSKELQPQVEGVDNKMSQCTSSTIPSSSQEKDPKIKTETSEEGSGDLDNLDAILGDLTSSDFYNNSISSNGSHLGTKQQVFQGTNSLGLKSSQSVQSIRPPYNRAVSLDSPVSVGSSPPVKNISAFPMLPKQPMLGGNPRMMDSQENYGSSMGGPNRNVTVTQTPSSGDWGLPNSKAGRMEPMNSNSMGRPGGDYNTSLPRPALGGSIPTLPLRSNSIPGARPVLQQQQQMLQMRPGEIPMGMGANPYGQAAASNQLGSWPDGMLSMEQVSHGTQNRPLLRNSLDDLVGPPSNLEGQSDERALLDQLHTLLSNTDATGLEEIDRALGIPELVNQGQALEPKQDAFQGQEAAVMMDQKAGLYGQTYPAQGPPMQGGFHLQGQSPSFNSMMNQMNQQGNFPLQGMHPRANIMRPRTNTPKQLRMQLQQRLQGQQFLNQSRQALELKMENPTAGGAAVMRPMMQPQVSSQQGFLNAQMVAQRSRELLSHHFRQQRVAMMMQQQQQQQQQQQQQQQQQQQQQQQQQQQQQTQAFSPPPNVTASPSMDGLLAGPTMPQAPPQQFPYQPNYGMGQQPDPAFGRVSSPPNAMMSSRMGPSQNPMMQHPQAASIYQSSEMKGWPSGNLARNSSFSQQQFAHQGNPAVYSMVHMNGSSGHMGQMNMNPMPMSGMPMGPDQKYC

In the case of O=C(NNC(=O)c1cccnc1SCc1cccc([N+](=O)[O-])c1)c1ccccn1, the inhibition [1] is reported as 34.4% and the inhibition [2] is reported as 30.1% (active).
For COc1ccc2[nH]c(C(=O)N/N=C/c3ccc(O)cc3O)cc2c1, the inhibition [1] was 54.5% (active) and the inhibition [2] was 45.9% (active).
Work on COc1cccc(/C=N/NC(=O)c2ccc(=O)n(C)c2)c1O yielded an inhibition [1] of 12.1% and an inhibition [2] of 9.91%.
O=C(N/N=C/c1ccccc1O)c1ccncc1 showed an inhibition [1] of 14.8% and an inhibition [2] of 13.7%.
COc1ccc(NC(=O)c2cc(C3CC3)nc3c2cnn3C(C)C)cc1OC gave an inhibition [1] of -12.8% and an inhibition [2] of -3.62%.
With Cc1cc(C=C2C(=O)c3ccccc3C2=O)c(C)n1-c1ccccc1 the inhibition [1] was 67.5% (active) and the inhibition [2] was 43.2% (active).
In the case of CC(=O)c1cccc(NC(=O)Nc2ccc3c(c2)N(C)C(=O)CS3)c1, the inhibition [1] is reported as 32.7% and the inhibition [2] is reported as 3.54%.
For Cc1c(Cl)cccc1NC(=O)CCC(=O)N/N=C/c1ccc[nH]1, the inhibition [1] was 13.6% and the inhibition [2] was 14.5%.
With COc1ccc(CNC(=O)COC(=O)c2cc(-c3ccc(Cl)s3)nc3ccccc23)cc1 the inhibition [1] was -14.9% and the inhibition [2] was -13.6%.
For C=CCn1c(SCC(=O)NC2CCCC2)nnc1-c1ccccn1, the inhibition [1] was -14.7% and the inhibition [2] was -2.97%.
O=C(c1ccc(Cl)cc1)C(Cn1cncn1)C(Sc1ccccc1)c1ccccc1 (stereo not drawn) showed an inhibition [1] of 14.8% and an inhibition [2] of 20.1%.
CC1=C(NCCc2ccccc2)CCC1=O was tested, and the inhibition [1] was 0.47% and the inhibition [2] was -7.31%.
In the case of Cc1ccc(-c2c[n+](Cc3cccc(Cl)c3)c3n2CCC3)cc1, the inhibition [1] is reported as -6.57% and the inhibition [2] is reported as 18.4%.
CCCCCCC(=O)NNC(=O)CC(=O)Nc1ccccc1C(=O)O was tested, and the inhibition [1] was 4.52% and the inhibition [2] was -10.2%.
With O=C(NC(=S)Nc1cccc2cnccc12)c1ccccc1 the inhibition [1] was 51.4% (active) and the inhibition [2] was 44.1% (active).
Molecule CN1/C(=C\C(=O)C[n+]2cccc(Br)c2)C(C)(C)c2ccccc21 has an inhibition [1] of 25.3% and an inhibition [2] of 21.2%.
O=C(N/N=C/c1cc(Br)c(Br)s1)c1ccncc1 showed an inhibition [1] of 31.1% and an inhibition [2] of 18.5%.
For Cc1cc(C)n(Cc2ccc(NC(=O)c3ccc(COc4ccccc4Br)cc3)cc2)n1, the inhibition [1] was -0.48% and the inhibition [2] was 20.2%.
Molecule CCN(CC)CCOc1c(Br)ccc2c1sc1nc3n(c(=O)c12)CCC3 has an inhibition [1] of -18.1% and an inhibition [2] of 2.47%.
In the case of CCN1CCN(c2cc(C)c3cc(NC(=S)N4CCCC(C)C4)ccc3n2)CC1 (stereo not drawn), the inhibition [1] is reported as 45.3% (active) and the inhibition [2] is reported as 31.4% (active).
In the case of Cc1cc(NC2CCCCC2)nc(NCc2ccccc2)n1, the inhibition [1] is reported as 18.8% and the inhibition [2] is reported as 28.1%.
In the case of COc1ccc(N/N=C/c2c(C(=O)O)ccc3ccccc23)cc1, the inhibition [1] is reported as 31.2% and the inhibition [2] is reported as 36.5% (active).
In the case of Cc1nc(SCC(=O)NNC(=O)c2ccc(F)cc2)c2ccccc2n1, the inhibition [1] is reported as -5.28% and the inhibition [2] is reported as -10.9%.
In the case of O=C(O)c1ccc(Cl)c(S(=O)(=O)NCc2cccnc2)c1, the inhibition [1] is reported as 0.83% and the inhibition [2] is reported as -9.62%.
With CC(C)c1ccc(NC(=O)C2CCCN(S(=O)(=O)c3cccnc3)C2)cc1 (stereo not drawn) the inhibition [1] was -12.3% and the inhibition [2] was 4.41%.
Molecule CCn1cc(C(=O)NCc2ccco2)c(=O)c2cc(S(=O)(=O)N3CCCCCC3)ccc21 has an inhibition [1] of 20% and an inhibition [2] of 23.5%.
Work on Clc1ccc(-c2c[n+](Cc3ccc(Cl)cc3Cl)c3n2CCCCC3)cc1 yielded an inhibition [1] of 6.98% and an inhibition [2] of 10.8%.
COc1ccc(C(=O)NCC(=O)OCc2c(Cl)cccc2Cl)cc1OC showed an inhibition [1] of -0.66% and an inhibition [2] of 1.22%.
For COc1cccc(/C=N/NC(=O)C(C)n2nc(C)c([N+](=O)[O-])c2C)c1O (stereo not drawn), the inhibition [1] was 10.2% and the inhibition [2] was 27.4%.
COc1ccccc1NS(=O)(=O)c1cc(NC(=O)c2[nH]c(C)c(C(C)=O)c2C)ccc1N1CCOCC1 was tested, and the inhibition [1] was 15.5% and the inhibition [2] was -14.8%.
In the case of Cc1cccc(NC(=S)N(CCCN2CCOCC2)Cc2cn(C)c3ccccc23)c1, the inhibition [1] is reported as -2.78% and the inhibition [2] is reported as -2.77%.
Nc1ccccc1SCC(=O)Nc1nc(-c2ccccc2)cs1 was tested, and the inhibition [1] was 25% and the inhibition [2] was 48.4% (active).
Cc1ccc(F)cc1NC(=O)C1CCN(c2cnccn2)CC1 was tested, and the inhibition [1] was -9.49% and the inhibition [2] was -3.26%.
Work on CCOCc1c(C(=O)NC2=Nc3ccccc3NC(CC)=C2C(=O)OCC)oc2ccccc12 yielded an inhibition [1] of 1.38% and an inhibition [2] of -11.3%.
